Assay results published in PubChem BioAssay (Tox21).
Active and inactive are the calls of the source. Calls follow the shape of the full dose curve.

assay: qHTS assay to identify small molecule agonists of the sonic hedgehog signaling (Shh) pathway (AID 1259368); settings: NIH/3T3 Gli1-Luc reporter, luciferase, 24 h; series mostly up to 92.4 µM; activity change: at the top concentration;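 also: NIH/3T3-derived 3T3Gli1-Luc cells carrying a stable Gli1-driven firefly luciferase reporter; nearly all actives have a fitted effect of over 15% in size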
Excerpt: National Center for Advancing Translational Sciences [NCATS]
NIH Chemical Genomics Center [NCGC]
U.S. Environmental Protection Agency [EPA]
National Institutes of Environmental Health Sciences [NIEHS]
National Toxicology Program [NTP]
The sonic hedgehog (Shh) pathway is essential for normal embryonic development. Dysregulation of the Shh pathway can cause severe developmental defects in organs. Therefore chemicals that interfere with the pathway are potential developmental toxicants. A cell line designated 3T3Gli1-Luc (DMB/OARSA/CFSAN/FDA, Laurel, MD), a NIH/3T3 derived clone containing stably integrated Gli1-Luc reporter is used to detect chemical interference of the Shh pathway, by changes in the expression of the firefly Luc gene under the control of the Gli1 transcriptional response element. This cell line was used to screen Tox21 libraries for identifying and prioritizing the potential developmental toxicants that interfere Shh pathway.
3T3 Gli1-Luc cells were dispensed at 2,000 per well in 5uL of culture medium into white solid bottom 1536-well plates (Greiner Bio-One, Monroe, NC) using a Multidrop Combi (Thermo Scientific, Waltham, MA) dispenser. The assay plates were incubated at 37 C and 5% CO2 for 4hr, and then 23nL of compounds dissolved in DMSO and positive control were transferred using a Pintool station (Wako, San Diego, CA). The assay plates were incubated at 37C and 5% CO2 for 24hr. For luciferase read, 4uL of Amplite Luciferase reporter gene assay reagent (AAT Bioquest, Inc. Sunnyvale, CA) was added to each well of the assay plates using Flying Reagent Dispenser (FRD, Aurora Discovery, San Diego, CA) and incubated at room temperature for 30min. The luminescence signal was measured using a ViewLux plate reader (Perkin Elmer, Shelton, CT).
% is scaled to controls: 0 for no effect and ±100 for the full control effect.

Row | SMILES | activity change | Potency
1 | CC(O)CN1CCN(CC(=O)[O-])CCN(CC(=O)[O-])CCN(CC(=O)[O-])CC1.[Gd+3] (stereo not given) | -0.0271% [at 42.5 µM, stronger effect = higher value] (inactive) | –
2 | CC(Cl)C(=O)O (stereo not given) | 2.21% (inactive) | –
3 | CCCCCCCCCCCCCCCl | 10.6% (inactive) | –
4 | CCCCCCCCCCCCN=C(N)N | 0.488% [at 3.27 µM, stronger effect = higher value] (inactive) | –
5 | CC(C)OC(=O)Cc1ccccc1 | -0.017% (inactive) | –
6 | CCC(C)(C)O | -0.0982% (inactive) | –
7 | O=C([O-])c1ccccn1.O=C([O-])c1ccccn1.O=C([O-])c1ccccn1.[Cr+3] | 0.57% (inactive) | –
8 | C[Si](Cn1cncn1)(c1ccc(F)cc1)c1ccc(F)cc1 | – | inactive
9 | CC(C)C1(C)N=C(c2ncccc2C(=O)O)NC1=O (stereo not given) | -0.536% (inactive) | –
10 | CN(C1CCCCC1)C1CCCCC1 | -0.245% (inactive) | –
11 | OC[P+](CO)(CO)CO | – | inactive
12 | CCCN(CCC)c1c([N+](=O)[O-])cc(C(C)C)cc1[N+](=O)[O-] | – | inactive
13 | CCC(C)Cl (stereo not given) | 0.0245% (inactive) | –
14 | O=C(Cc1ccccc1)c1ccccc1 | 0.163% (inactive) | –
15 | C[N+](C)(C)CCOC(=O)C(O)(c1ccccc1)c1ccccc1 | -0.253% [at 42.5 µM, stronger effect = higher value] (inactive) | –
16 | O=C(Cl)OCCOCCOC(=O)Cl | -4.39% (inactive) | –
17 | C=CCOCC1CO1 (stereo not given) | -0.785% (inactive) | –
18 | CN(C)c1ccc(N=O)cc1 | – | inactive
19 | O=C(NC(=O)c1cc(F)c(F)cc1Cl)Nc1cc(F)ccc1N1CCC(C(=O)O)CC1 | 6.61% [at 42.5 µM, stronger effect = higher value] (inactive) | –
20 | CN[C@@H](C)[C@H](O)c1ccccc1 | -0.783% [at 42.5 µM, stronger effect = higher value] (inactive) | –

Row | SMILES | activity change | Potency
21 | CC1(C)[C@H](C(=O)O[C@H](C#N)c2cccc(Oc3ccccc3)c2)[C@@H]1C=C(Br)Br | – | inactive
22 | O=C(O)c1cc(Cl)ccc1Cl | 0.718% (inactive) | –
23 | CCc1cnc(C2=NC(C)(C(C)C)C(=O)N2)c(C(=O)O)c1 (stereo not given) | – | inactive
24 | CCc1ccccc1N | 0.698% (inactive) | –
25 | CC(=O)NNc1ccccc1 | -2.57% (inactive) | –
26 | CC(C)[C@@H](C(=O)O[C@@H](C#N)c1cccc(Oc2ccccc2)c1)c1ccc(Cl)cc1 | – | inactive
27 | CCCCCl | 1.2% (inactive) | –
28 | CCCC1CCCCN1 (stereo not given) | -0.0571% [at 42.5 µM, stronger effect = higher value] (inactive) | –
29 | CC(Oc1cccc(Cl)c1)C(=O)O (stereo not given) | 0.0889% (inactive) | –
30 | c1ccc2c(c1)sc1ccccc12 | – | inactive
31 | O=C(Cc1ccccc1)OCCc1ccccc1 | 0.266% (inactive) | –
32 | CC1(C)CC(=O)CC(C)(C)N1[O] | -0.137% (inactive) | –
33 | Nc1ccccc1C(=O)OCC(O)CO (stereo not given) | 0.734% [at 42.5 µM, stronger effect = higher value] (inactive) | –
34 | CCCCC#N | 0.107% (inactive) | –
35 | c1ccc2sc(SNC3CCCCC3)nc2c1 | – | inactive
36 | O=C(O)c1cc(I)cc(I)c1I | 0.152% (inactive) | –
37 | C[C@@H]1C[C@@H]([C@H](O)CC2CC(=O)NC(=O)C2)C(=O)[C@@H](C)C1 | – | inactive
38 | CN1CC[C@]23c4c5ccc(O)c4O[C@H]2[C@@H](O)C=C[C@H]3[C@H]1C5 | -0.259% (inactive) | –
39 | NNCCO | 0.725% (inactive) | –
40 | N#CC(C#N)=Cc1ccc(O)c(O)c1 | -0.199% [at 42.5 µM, stronger effect = higher value] (inactive) | –
